Measured values taken from PubChem BioAssay AID861 (The Scripps Research Institute Molecular Screening Center, 2007).
About 360 (0.18%) of roughly 200,000 compounds were called active. The full list was thinned out, with actives kept by preference. A number with no mark means an inactive call. Cut-off read from the data, not from the text of the source: active = inhibition above about 25%; inactive = the rest.

biological target: Toll-like receptor 4 (Homo sapiens) + Myeloid differentiation primary response protein MyD88 (Homo sapiens) (UniProt O00206+Q99836); assay: disruptors of TLR4 binding to MyD88 – cell-based, HeLa CL3-4, BLA complementation, FRET ratio, primary screen (AID 861); details: HeLa CL3-4 TLR4/MyD88 BLA complementation, at 8.4 µM, hits give high values;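 note: 0% = vehicle and 100% = reference inhibitor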
Sequence (O00206 whole entry, looked up): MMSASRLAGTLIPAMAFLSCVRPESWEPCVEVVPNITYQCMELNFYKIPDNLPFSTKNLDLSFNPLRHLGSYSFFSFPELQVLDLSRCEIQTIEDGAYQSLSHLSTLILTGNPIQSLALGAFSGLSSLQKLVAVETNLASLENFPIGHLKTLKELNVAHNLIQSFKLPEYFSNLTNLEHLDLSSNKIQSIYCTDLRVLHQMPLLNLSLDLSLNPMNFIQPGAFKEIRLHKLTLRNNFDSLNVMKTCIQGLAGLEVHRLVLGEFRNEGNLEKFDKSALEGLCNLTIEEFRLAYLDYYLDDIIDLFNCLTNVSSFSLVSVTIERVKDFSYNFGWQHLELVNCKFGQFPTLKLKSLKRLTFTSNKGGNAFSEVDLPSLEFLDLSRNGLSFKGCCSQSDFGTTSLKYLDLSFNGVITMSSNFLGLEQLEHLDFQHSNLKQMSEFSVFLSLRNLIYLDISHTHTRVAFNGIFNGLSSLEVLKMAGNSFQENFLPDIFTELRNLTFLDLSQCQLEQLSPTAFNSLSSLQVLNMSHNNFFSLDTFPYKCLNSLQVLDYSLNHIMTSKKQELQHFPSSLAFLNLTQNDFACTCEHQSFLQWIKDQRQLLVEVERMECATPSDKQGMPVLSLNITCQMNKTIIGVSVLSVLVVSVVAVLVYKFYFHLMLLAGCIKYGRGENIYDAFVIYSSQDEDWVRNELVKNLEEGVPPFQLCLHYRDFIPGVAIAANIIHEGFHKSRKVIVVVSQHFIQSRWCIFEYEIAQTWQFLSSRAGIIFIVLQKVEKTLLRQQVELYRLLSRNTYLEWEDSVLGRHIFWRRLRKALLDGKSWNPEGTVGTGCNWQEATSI
Sequence (Q99836 whole entry, looked up): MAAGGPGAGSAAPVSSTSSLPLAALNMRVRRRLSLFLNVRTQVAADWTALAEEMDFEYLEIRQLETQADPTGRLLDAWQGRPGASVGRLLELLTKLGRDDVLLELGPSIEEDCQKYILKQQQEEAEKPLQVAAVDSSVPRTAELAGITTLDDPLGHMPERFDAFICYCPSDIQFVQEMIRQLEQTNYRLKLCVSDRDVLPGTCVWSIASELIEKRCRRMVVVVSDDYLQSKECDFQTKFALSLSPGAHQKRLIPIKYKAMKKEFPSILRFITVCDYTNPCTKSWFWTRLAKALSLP

| Compound | inhibition |
| --- | --- |
| CC(=O)NCCc1nc2cc(NC(=O)c3ccccc3)ccc2n1C | -9.04% |
| N/C(=N/O)c1cccn1Cc1ccccc1[N+](=O)[O-] | -3.45% |
| Cc1ccc(OCc2nnc(SC3CCc4ccccc4C3=O)n2C)cc1 (stereo not drawn) | -13.3% |
| Cc1cc(-c2csc(N)n2)c(C)n1Cc1ccccc1 | 5.78% |
| CC(CC(=O)O)C(=O)c1ccc(Cl)c([N+](=O)[O-])c1 (stereo not drawn) | 1.72% |
| CN(C)c1ccc(C=NCCc2ccc(S(N)(=O)=O)cc2)cc1 | -10.3% |
| Cc1ccc(OCCCC(=O)NC(C)c2ccccc2)c(C)c1 (stereo not drawn) | -0.61% |
| O=C1c2cccc3c([N+](=O)[O-])ccc(c23)C(=O)N1CC1CCCO1 (stereo not drawn) | 84.1% (active) |
| CCc1cccc(CC)c1NC(=O)COc1ccccc1C(=O)c1cc(C#N)c(=O)n(C2CCCCC2)c1 | -16.2% |
| CNC(=O)c1ccsc1NC(=O)c1ccc(S(=O)(=O)N2CCOCC2)cc1 | 0.17% |
| COc1ccc(NC(=S)Nc2ccc(S(N)(=O)=O)cc2)c(C)c1 | -9.09% |
| O=C(OCC(=O)c1c[nH]c2ccccc12)c1cccc(O)c1 | -10% |
| Cc1cc(C)c2c(n1)sc1c(=O)n(-c3ccccc3)c(=O)[nH]c12 | 13.9% |
| COc1ccc(-c2onc(C)c2-c2ccc3c(c2)OCCO3)c(O)c1 | 1.48% |
| O=C1NC(=O)C2C1C(c1ccc([N+](=O)[O-])cc1)=NN2Cc1ccccc1 (stereo not drawn) | 44.1% (active) |
| COc1ccc(/C=C2/C(=O)OCc3cc(OC)c(OC)cc32)c(OC)c1 | -8.99% |
| O=C(CCCOc1ccccc1)NCc1ccco1 | 9.17% |
| O=C(O)c1ccc2c(c1)C(=O)N(c1ccc(/C=C/C(=O)c3ccccc3)cc1)C2=O | -0.8% |
| Cc1ccnc2nc(C(=O)OCC(=O)N(CC(C)C)CC(C)C)nn12 | -2.14% |
| Cc1nc(N=C(N)N)nc2c(C)cccc12 | -6.85% |
| Cc1cccc2cc(CN(Cc3cccs3)C(=S)NCc3ccco3)c(=O)[nH]c12 | 6.03% |
| Cc1cccc(C(=O)NC(=S)N2CCN(c3ccc([N+](=O)[O-])cc3)CC2)c1 | -12.6% |
| C/C=C/c1ccc(OCCOc2ccc(C=O)cc2OC)c(OC)c1 | -6.21% |
